The values below come from PubChem BioAssay AID1347426 (Functional Genomics Laboratory (NCATS/FGL), 2020).

Among all 31,000 sequences or so, about 1,400 (4.5%) were called active.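 Rule for the calls: active = median seed-adjusted z-score above 1 or below -1; inactive = the rest.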 The sample as a whole holds a higher share of actives than the screen did.

This assay in a line: Novel Modifiers of Survival Motor Neuron (SMN) Protein: Gene Identification via Genome-wide siRNA Screen.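 Note: luminescence tracks full-length SMN protein made from the SMN2 reporter.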 Conditions: HEK293T SMN2-luciferase reporter, siRNA knockdown, 72 h; actives lie on both sides. A digest of the protocol:
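Genome-wide siRNA screen (10418 genes, 3 siRNAs each, 1 pmol per well) by reverse transfection in HEK293T cells stably carrying an SMN2-luciferase reporter; luminescence after 72 hours, normalized to negative-control siRNA, log10-transformed, MAD-scored.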
GCCUUUAUGUCAUCCUCAATT against ZNF626: the median seed-adjusted z-score is 0.185 (inactive). Consider CCGGCUUCCUCAUUACCUUTT against SLC2A14, for which the median seed-adjusted z-score was -1.09 (active). For GCCGGCCUGUGAAAUAUGATT against MAP3K3, the median seed-adjusted z-score was -0.182 (inactive). Next, CCUCAACUCUUAUAUUACATT against ZNF595: 0.102 (inactive). Next, GACUAUAACUUCCCGAAAATT against SYT11: 0.29 (inactive); CAUGGGCUCUAUUACGCUUTT against SPEN: -1.69 (active). In the case of GGACCAAGAUGAUCAGAAATT against SAFB it was -0.954 (inactive). Take GUGAAGAAGUUGCUUAUUATT against MAST1: the median seed-adjusted z-score is -0.0897 (inactive).

Regarding GACCUUACGAGGUUUCUAATT against TSNAX, the median seed-adjusted z-score was 0.514 (inactive). In the case of GAGUGGGCGUGGAUAGAAATT against PSMC2, the median seed-adjusted z-score was -1.96 (active). In the case of GUAAGGCAAAGACUCCCUATT against ZNF673 it was 0.419 (inactive); in that of GGAAAAUCAAUAUAUCACUTT against ADH6, -0.132 (inactive). In the case of GGUAUACACUGAAUAUCCUTT against LCP1 it was -0.386 (inactive); in that of CCAUUUGACUUUAUGGAGATT against RRM2, -3.84 (active). Regarding GCAGUUAUUGGUACUAAUATT against MOAP1, the median seed-adjusted z-score was 0.0405 (inactive).

GAAAUGGACCAGACACUAATT against POU2F2: the median seed-adjusted z-score was 0.163 (inactive). Next, GCAAAACGGAGGAUUGAGATT against EIF5B: 1.68 (active). CUAGUUUGUUGCAAAAUAATT against CDKN2C: the median seed-adjusted z-score was -0.0789 (inactive). With GGAGGCUAAUGGUUGCUUUTT against ARPC1B, the median seed-adjusted z-score was 0 (inactive). Take GCGAAAACAUGGAUGUUCUTT against HERC2: the median seed-adjusted z-score is 0.98 (inactive). GCACGAGGUUUUCACCUAUTT against SRMS: the median seed-adjusted z-score is -1.58 (active). GCUACAUCGAGGACCUUAATT against SERPINB1: the median seed-adjusted z-score was 0.734 (inactive).

Regarding CCUGUACGAUGAGAUAGAATT against CYFIP2, the median seed-adjusted z-score was -0.322 (inactive).

As for GACACGAUUCUUUACCAAATT against CHEK1, the median seed-adjusted z-score is -5.1 (active).

As to GCCUAGAGGAUACCCAAAATT against NPVF, the median seed-adjusted z-score is 0.588 (inactive). In the case of CGAUUAGUGUCAAAGGCUUTT against MMP7 it was 0.0315 (inactive); in that of GAGACCUAAUGUUUCAUAUTT against PRKCI, 0.386 (inactive); in that of UAAUCAAGCUGAAAACAGATT against TRYX3, 2.3 (active). Regarding GCCUGUCCCAGACCAUUGATT against KLC4, the median seed-adjusted z-score is 0 (inactive). In the case of CGCAGAAGAUGUACCAGUUTT against CDH22 it was -0.57 (inactive).
